The nature of assay [1]: qHTS to identify inhibitors of the type 1 interferon - major histocompatibility complex class I in skeletal muscle: primary screen against the NCATS Pharmaceutical Collection (AID 1347407).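 Also: luminescence of HiBiT knocked into endogenous HLA-B as interferon-induced MHC class I level.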 Also: potency is read from the fitted curve at half-maximal effect. A digest of the protocol:
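Cells were seeded with 4 ng/ml IFN-beta, incubated 1 h, then dosed with compounds over eight 1:5 steps up to 46 uM final. After 24 h at 37 C, HiBiT lytic reagent was added and luminescence read after 10 min lysis in the dark.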
On the technique in general: qHTS replaces the single test concentration by a dilution series.

Assay [2] has as its target Protein phosphatase 1D (Homo sapiens) (UniProt O15297). As to the kind of experiment: RapidFire Mass Spectrometry qHTS Assay for Modulators of WT P53-Induced Phosphatase 1 (WIP1) (AID 1347424).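 Also: amount of dephosphorylated VEPPL-S-QETFS peptide product formed by WIP1; series mostly up to about 63 µM.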 A digest of the protocol: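 Mass-spectrometric measurement of dephosphorylated peptide after a 5 min room-temperature reaction of 10 nM WIP1 with 2 uM phosphopeptide, following 1 h compound preincubation in 30 mM MgCl2 buffer.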

For assay [3] the target is unchanged. The assay can be described thus: Rhodamine-PBP qHTS Assay for Modulators of WT P53-Induced Phosphatase 1 (WIP1) (AID 1347425). A digest of the protocol: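 Steps: enzyme with Rh-PBP sensor and compounds, room-temperature incubation of 1 hr, baseline read, addition of VEPPL-pS-QETFS (10 uM final), kinetic fluorescence reads at 525/598 nm. Activity equals final minus baseline signal.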

A short description of assay [4]: Primary qHTS for inhibitors of La Crosse Virus (LACV) - induced cell death in SH-SY5Y cells (AID 1508616).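 Also: top concentration of the series differs between compounds; higher means more rescue of cells from virus-induced death.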 A digest of the protocol:
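Cytopathicity rescue screen: compounds pinned onto SH-SY5Y cells, which are then infected with LACV (MOI 0.01) and held 6 days at 37C. Percent activity is scaled between infected DMSO control and uninfected DMSO control.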

Records with an inconclusive call do not appear. Where a call stands in place of a potency, no number is given. The source made the active and inactive calls. Calls follow the shape of the dose curve; as a rule, active = well fitted curve in the direction sought with a large enough effect; inconclusive = small, poorly fitted or top-dose-only effect, or another doubt; inactive = no such curve, though single readings can be large; an effect the other way counts as inactive or inconclusive.

Protein phosphatase 1D (Homo sapiens), sequence (O15297 whole entry, looked up): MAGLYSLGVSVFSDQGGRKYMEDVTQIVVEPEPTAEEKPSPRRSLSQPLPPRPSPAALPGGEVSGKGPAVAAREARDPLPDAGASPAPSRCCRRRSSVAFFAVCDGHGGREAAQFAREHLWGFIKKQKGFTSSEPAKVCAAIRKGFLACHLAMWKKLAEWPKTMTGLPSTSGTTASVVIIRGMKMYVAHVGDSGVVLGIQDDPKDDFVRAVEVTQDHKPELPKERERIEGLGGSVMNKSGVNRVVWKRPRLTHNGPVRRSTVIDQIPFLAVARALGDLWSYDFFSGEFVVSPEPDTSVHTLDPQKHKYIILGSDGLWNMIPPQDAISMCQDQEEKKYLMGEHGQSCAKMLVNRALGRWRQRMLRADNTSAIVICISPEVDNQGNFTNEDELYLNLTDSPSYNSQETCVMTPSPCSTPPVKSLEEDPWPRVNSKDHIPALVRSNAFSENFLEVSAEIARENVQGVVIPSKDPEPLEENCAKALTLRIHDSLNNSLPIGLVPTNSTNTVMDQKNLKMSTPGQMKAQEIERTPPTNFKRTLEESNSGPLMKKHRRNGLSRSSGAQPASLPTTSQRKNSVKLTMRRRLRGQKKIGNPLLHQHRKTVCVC

For `CCOC(=O)NNc1ccc(N(CC)CC(C)O)nn1` (configuration not stated), the Potency entry in assay [1] and in assay [2] was “inactive” each time. In addition, the result in assay [3] and in assay [4] was inactive.
For the compound `Nc1ncnc2c1ncn2Cc1c(F)cccc1Cl`, the Potency entry in assay [1] and in assay [2] was “inactive” each time. The compound was called inactive in assay [3] and in assay [4].
Regarding `Oc1ccccc1-c1nnco1`, the Potency result in assay [1] and in assay [2] was “inactive” each time. Further, the result in assay [3] and in assay [4] was inactive.
Consider `CC(C)NCCCC1(C(N)=O)c2ccccc2-c2ccccc21`, for which the Potency result in assay [1] and in assay [2] was “inactive” in each case. For the same compound, the call in assay [3] was inactive.
Turning to `CC(C)C(C)(C)C(C)(C)C(C)(C)S`, the Potency result in assay [1] and in assay [2] was “inactive” throughout. Besides, the compound was called inactive in assay [3] and in assay [4].
For the compound `CCOC(=O)NNc1nncc2ccccc12`, the Potency result in assay [1] and in assay [2] was “inactive” throughout. Also, the outcome in assay [3] and in assay [4] was inactive.
As to `CC(C)C(=O)Nc1cccc(C2CN3CCSC3=N2)c1` (configuration not stated), the Potency entry in assay [1] and in assay [2] was “inactive” in each case. In addition, the outcome in assay [3] and in assay [4] was inactive.
In the case of `C[C@H]1NCc2cc(-c3ccc4c(=O)c(C(=O)O)cn(C5CC5)c4c3OC(F)F)ccc21`, the Potency entry in assay [1] and in assay [2] was “inactive” in each case. Also, the compound was called inactive in assay [3] and in assay [4].
On to `C[C@H](CN1CCCC1)C(=O)c1ccc(C(F)(F)F)cc1`, for which the Potency entry in assay [1] and in assay [2] was “inactive” each time. Also, the outcome in assay [3] and in assay [4] was inactive.
With `COc1ccc2cc(C=O)ccc2c1`, the Potency entry in assay [1] and in assay [2] was “inactive” throughout. Also, the compound was called inactive in assay [3] and in assay [4].
On to `O=C(Oc1ccccc1)c1cccc(C(=O)Oc2ccccc2)c1`, for which the Potency result in assay [1] and in assay [2] was “inactive” throughout. For the same compound, the compound was classed as inactive in assay [3] and in assay [4].
Consider `CN1Cc2cc(C(=O)N3CCC(C4CCNCC4)CC3)ccc2NC(CC(=O)O)C1=O` (configuration not stated), for which the Potency entry in assay [1] and in assay [2] was “inactive” each time. Further, the compound was called inactive in assay [3] and in assay [4].
For the compound `O=C(OCC1(COC(=O)c2cccnc2)CCCC(COC(=O)c2cccnc2)(COC(=O)c2cccnc2)C1O)c1cccnc1`, the Potency result in assay [1] and in assay [2] was “inactive” throughout. Moreover, the outcome in assay [3] and in assay [4] was inactive.
Take `CCCCCN(CCCOC)C(=O)C(CCC(=O)O)NC(=O)c1ccc(Cl)c(Cl)c1` (configuration not stated): the Potency result in assay [1] and in assay [2] was “inactive” each time. The call in assay [3] and in assay [4] was inactive.
Turning to `CN1CCN(N)CC1`, the Potency entry in assay [1] and in assay [2] was “inactive” each time. Also, the result in assay [3] and in assay [4] was inactive.
As for `CCCCCC1Nc2cc(C(F)(F)F)c(S(N)(=O)=O)cc2S(=O)(=O)N1` (configuration not stated), the Potency result in assay [1] and in assay [2] was “inactive” each time. The compound was classed as inactive in assay [3] and in assay [4].
On to `Cc1[nH]cnc1-c1ccc(Cl)cc1`, for which the Potency entry in assay [1] and in assay [2] was “inactive” each time. Further, the compound was classed as inactive in assay [3] and in assay [4].
Regarding `Cc1ccc(O)cc1`, the Potency result in assay [1] and in assay [2] was “inactive” each time. In addition, the outcome in assay [3] and in assay [4] was inactive.
`CO/N=C(\C(=O)O)c1csc(NC(=O)CCl)n1`: the Potency result in assay [1] and in assay [2] was “inactive” each time. In addition, the outcome in assay [3] and in assay [4] was inactive.
On to `Cc1oc(=O)oc1COC(=O)[C@@H]1N2C(=O)[C@@H](NC(=O)[C@H](N)c3ccccc3)[C@H]2SC1(C)C`, for which the Potency entry in assay [1] and in assay [2] was “inactive” throughout. In addition, the compound was classed as inactive in assay [3] and in assay [4].
Consider `O=C(OCC(COC(=O)c1cccnc1)(COC(=O)c1cccnc1)COC(=O)c1cccnc1)c1cccnc1`, for which the Potency result in assay [1] and in assay [2] was “inactive” in each case. Moreover, the call in assay [3] and in assay [4] was inactive.
Turning to `CCOC(=O)c1ccc(O)c(O)c1`, the Potency result in assay [1] and in assay [2] was “inactive” throughout. Further, the result in assay [3] and in assay [4] was inactive.
On to `CC(=O)N(c1onc(C)c1C)S(=O)(=O)c1ccc(N)cc1`, for which the Potency entry in assay [1] and in assay [2] was “inactive” in each case. Further, the call in assay [3] and in assay [4] was inactive.
In the case of `Cc1ccccc1C(=O)N1CC/C(=N\OS(=O)(=O)O)c2ccc(Cl)cc21`, the Potency result in assay [1] and in assay [2] was “inactive” in each case. Besides, the result in assay [3] and in assay [4] was inactive.
Take `O=C1Nc2cc(Cl)ccc2Oc2ccccc21`: the Potency entry in assay [1] and in assay [2] was “inactive” in each case. Besides, the compound was classed as inactive in assay [3] and in assay [4].
For `COc1cc(C=O)ccc1O`, the Potency result in assay [1] and in assay [2] was “inactive” in each case. For the same compound, the compound was classed as inactive in assay [3] and in assay [4].
Regarding `CC(C)CCCC(C)NCCC(C)C` (configuration not stated), the Potency entry in assay [1] and in assay [2] was “inactive” each time. Also, the compound was called inactive in assay [3] and in assay [4].
Consider `CC(C)C[C@H](NC(=O)CNC(=O)[C@H](Cc1ccc(O)cc1)NC(=O)[C@H](CO)NC(=O)[C@H](Cc1c[nH]c2ccccc12)NC(=O)[C@H](Cc1cnc[nH]1)NC(=O)[C@@H]1CCC(=O)N1)C(=O)N[C@@H](CCCN=C(N)N)C(=O)N1CCC[C@H]1C(=O)NCC(N)=O` (stereo in doubt), for which the Potency result in assay [1] and in assay [2] was “inactive” each time. Moreover, the result in assay [3] and in assay [4] was inactive.
Turning to `CN1CC[C@H](c2c(O)cc(O)c3c(=O)cc(-c4ccccc4Cl)oc23)[C@H](O)C1`, in assay [1], the Potency is 210 nM (active). The Potency entry in assay [2] was “inactive”. The call in assay [3] and in assay [4] was inactive.
Regarding `O=C1c2ccccc2CCc2ccccc21`, the Potency entry in assay [1] and in assay [2] was “inactive” in each case. The result in assay [3] and in assay [4] was inactive.
For `Cc1ccc(-c2ccccc2C#N)cc1`, the Potency result in assay [1] and in assay [2] was “inactive” throughout. Further, the result in assay [3] and in assay [4] was inactive.
As for `C/C(=N/NC(=O)c1ccncc1)C(=O)O`, the Potency entry in assay [1] and in assay [2] was “inactive” throughout. The result in assay [3] and in assay [4] was inactive.
Regarding `CCOc1ncc(F)c(=O)[nH]1`, the Potency result in assay [1] and in assay [2] was “inactive” throughout. For the same compound, the compound was classed as inactive in assay [3] and in assay [4].
With `Fc1ccc(C(c2ccc(F)cc2)N2CCNCC2)cc1`, the Potency result in assay [1] and in assay [2] was “inactive” in each case. The outcome in assay [3] and in assay [4] was inactive.
For `COCCOCC(OC)OC`, the Potency result in assay [1] and in assay [2] was “inactive” in each case. The compound was classed as inactive in assay [3] and in assay [4].
On to `CC(C)OP(=O)(CP(=O)(OC(C)C)OC(C)C)OC(C)C`, for which the Potency result in assay [1] and in assay [2] was “inactive” in each case. The outcome in assay [3] and in assay [4] was inactive.
In the case of `CCc1cc2cc(OC)c(OC)cc2c(Cc2ccccc2)n1`, the Potency entry in assay [1] and in assay [2] was “inactive” in each case. For the same compound, the compound was called inactive in assay [3] and in assay [4].
